A selection: hits, their analogues and other compounds. The true share with any hit is near 9.2%.
NPC1 prom act – activates the NPC1 promoter. AID 485313. Potency, µM (titrated, usually from 9.22 µM), usual class: activators. actives 2.4% (n = 320,000). Huh7 NPC1 promoter luciferase reporter, 24 h; note: nearly all actives have a fitted effect of over 60% in size
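Stably transfected Huh7 (NPC1 promoter→luciferase), 1500 cells/well in Opti-MEM + 10% FBS, 2 h settle, then compound 24 h at 37 °C. Luminescence after 10 min with Amplite reagent.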
SMN2 splice enh – enhancers of SMN2 splice variant expression | HEK293 SMN2-luciferase splicing reporter, luminescence, 30-36 h | Potency, µM (top dose mostly 46.1 µM), most hits filed as activators | actives 2.8% (n = 210,000); note: nearly all actives have a fitted effect of over 55% in size
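HEK293 cells carry an SMN2 minigene-luciferase reporter in which exon 7 inclusion puts luciferase in frame. Cells were seeded at 2000 cells/well, attached for 10-12 hours, then exposed to compounds for 30-36 hours at 37C before ONE-Glo luminescence.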
FLuc counter – firefly luciferase modulation, counter-screen for miR-21 project. purified FLuc, Km substrates, luminescence inhibition. Potency, µM (titrated, usually from 57.5 µM), most hits filed as inhibitors. actives 6.9% (n = 360,000). AID 588342; note: nearly all actives have a fitted effect of over 55% in size
Target sequence (P08659 whole entry, looked up): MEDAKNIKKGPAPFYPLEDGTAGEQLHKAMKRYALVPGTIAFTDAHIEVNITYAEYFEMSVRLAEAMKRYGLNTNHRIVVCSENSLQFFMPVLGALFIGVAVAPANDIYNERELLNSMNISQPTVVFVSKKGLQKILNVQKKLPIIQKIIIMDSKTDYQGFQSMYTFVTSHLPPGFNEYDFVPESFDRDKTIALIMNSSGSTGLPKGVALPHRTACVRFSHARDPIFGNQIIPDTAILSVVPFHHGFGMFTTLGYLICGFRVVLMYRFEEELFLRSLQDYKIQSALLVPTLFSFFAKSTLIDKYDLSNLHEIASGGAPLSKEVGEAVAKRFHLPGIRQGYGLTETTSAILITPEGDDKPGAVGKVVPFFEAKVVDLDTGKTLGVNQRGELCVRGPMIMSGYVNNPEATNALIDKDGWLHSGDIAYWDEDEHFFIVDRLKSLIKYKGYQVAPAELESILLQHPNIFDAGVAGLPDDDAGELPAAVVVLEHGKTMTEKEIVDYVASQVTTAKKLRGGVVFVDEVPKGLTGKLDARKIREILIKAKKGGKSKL
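Biochemical qHTS of compounds, final roughly 60 µM downward over six points, against 10 nM purified firefly luciferase using Km concentrations of substrates (10 uM D-luciferin, 10 uM ATP) in Tris acetate pH 7.5 buffer; luminescence output.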
ELG1 repair inh – inhibitors of ELG1-dependent DNA repair in HEK293T cells | AID 504467 | HEK293T ELG1-luciferase reporter, luminescence, 16 h; DNA damage induced by 5-fluorouridine | actives 2.3% (n = 330,000) | Potency, µM (series often up to 46.1 µM), most hits filed as inhibitors; note: nearly all actives have a fitted effect of over 55% in size
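Quantitative HTS, concentration-response format. 2,000 cells/well co-treated with 5-fluorouridine and compound, 16 hr in 5% CO2 at 37 °C; ONE-Glo luminescence read after 30 min.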
ELG1 genotox – inducers of genotoxicity in HEK293T ELG1-luciferase cells; HEK293T ELG1-luciferase reporter, luminescence, 16 h; Potency, µM (top dose mostly 46 µM), actives largely listed as activators; actives 1.3% (n = 330,000); AID 504466; note: nearly all actives have a fitted effect of over 60% in size
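ELG1-luciferase HEK293T cells, 2,000/well; compound pinned in; 16 hr, 37 °C, 5% CO2; ONE-Glo, 30 min RT; luminescence on CCD imager.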
Rab9 promoter act – activators of Rab9 promoter; Huh7 Rab9 promoter-luciferase reporter, luminescence, 24 h; Potency, µM (top dose mostly 9.22 µM), usual class: activators; actives 2.8% (n = 320,000); note: nearly all actives have a fitted effect of over 60% in size
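Cells were plated at 1500 per well in reduced-serum medium with 10% FBS and left 2 h. Compound in DMSO was then added for 24 h at 37 °C. Reporter signal was read by luminescence after 10 min with luciferase detection reagent.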
Hits are given with their value; 0 = inactive; ? = inconclusive; - = not tested or not shown; [ ] = dose if it differs, or a comment. Calls come from the whole dose curve; as a rule, active = well fitted curve in the direction sought with a large enough effect; inconclusive = small, poorly fitted or top-dose-only effect, or another doubt; inactive = no such curve, though single readings can be large; an effect the other way counts as inactive or inconclusive.

SMILES	NPC1 prom act	SMN2 splice enh	FLuc counter	ELG1 repair inh	ELG1 genotox	Rab9 promoter act
CC(C(=O)NCc1cccnc1)c1ccc([N+](=O)[O-])cc1 (configuration not stated)	0	-	0	0	0	0
COc1ccc(Nc2nc(N)nc(CSC(=S)N3CCN(c4ccccc4)CC3)n2)cc1	0	0	0	12µM	0	0
O=C(Nc1ccc(Cl)cc1)Nc1cccnc1	0	0	12µM	?	?	?
CCCN(CCC)CCCn1c(=O)[nH]c2ccccc21	0	0	0	0	0	?
CCOC(=O)c1sc(=NC(=O)c2cccc(C)c2)n(C)c1C	?	10µM	?	?	?	2µM
CC(C)(C)OC(=O)C[C@H]1C/C=C\C[C@@H](CC(=O)N(CCO)Cc2ccccc2)C(=O)N[C@H](Cc2ccccc2)COC1=O	-	-	-	0	0	-
CC1CCN(c2c(NCC3CCC(C(=O)NCc4ccccc4Cl)CC3)c(=O)c2=O)CC1 (configuration not stated)	0	0	0	0	0	0
CCOC(=O)Cc1csc(NC(=O)c2ccc3c(c2)OCO3)n1	0	?	12µM	0	0	0
COc1ccc(C(=O)Nc2ccc3ccccc3c2)cc1OC	2.8µM	-	9.5µM	?	?	?
O=C(CSc1ccccc1)NNC(=O)c1ccccc1O	0	-	0	?	0	0
O=C(c1cc(-c2ccccn2)nc2ccccc12)N1CCN(c2ncccn2)CC1	0	0	?	0	0	0
Cc1ccc(Cn2nc(-c3ccccc3)nc2-c2ccccc2)cc1	?	?	15µM	?	?	3.5µM
CC(C)(C)OC(=O)N/N=C\c1ccc([N+](=O)[O-])s1	0	0	27µM	?	0	0
COc1ccc(-c2cn3c(n2)sc2cc(C(=O)NCC(C)c4ccccc4)ccc23)cc1 (configuration not stated)	-	-	0	-	-	-
COCc1nnc(NC(=O)c2cccc(NC(=O)c3ccccc3)c2)s1	0	-	19µM	0	0	0
CC(C)(C)n1cnc2cc(NC(=O)c3ccccc3)ccc21	1.4µM	-	6µM	?	5.2µM	1.4µM
CNc1c([N+](=O)[O-])cnn1-c1ccccc1Cl	0	0	15.1µM	?	0	0
CCCCSCCCNC(=O)Nc1ccc(C)c(C)c1	0	0	0	0	0	0
COc1ccc(C(=O)/C=C/Nc2ccccn2)c(OC)c1	0.56µM	-	3.4µM	?	1.8µM	0.89µM
Cc1nc2nc(C)c(NS(=O)(=O)c3ccc(F)cc3)c(=O)n2[nH]1	-	0	0	-	-	-
CCCC(=O)Nc1ccc(-c2nc3cc(C)c(C)cc3o2)cc1	0.355µM	11.2µM	1.07µM	?	?	0.355µM
COc1cc(OC)cc(C(=O)N[C@H](C(=O)OCc2cc(=O)oc3cc(C)ccc23)C(C)C)c1	0	0	8.5µM	?	0	0
CC[C@H]1C/C=C\Cc2ccccc2[C@@H](C(=O)C[C@@H](O)CC(C)=O)OC1=O	-	-	-	0	0	-
O=C(Nc1ccc(N2CCN(C(=O)c3ccccc3)CC2)c(Cl)c1)c1ccco1	0	0	0	11.6µM	0	0
COCCCNC(=O)Cc1c(C)c2c(cc(C)c3c(C(C)(C)C)coc32)oc1=O	0	-	11µM	0	0	0
SMILES	NPC1 prom act	SMN2 splice enh	FLuc counter	ELG1 repair inh	ELG1 genotox	Rab9 promoter act
CCOc1cc(C(=O)N/N=C/C(Br)=C/c2ccccc2)cc(OCC)c1OCC	0	0	0	0	0	0
Cc1cc(N/N=C/c2ccc(Cl)cc2Cl)nc(NCc2ccccc2)n1	0	0	?	?	0	0
Cc1cc(C)n2cc(CSc3nc4ccccc4s3)nc2n1	?	11µM	21µM	?	?	3.5µM
Cc1cc2oc(=O)c(CC(=O)NCCc3ccccc3F)c(C)c2c2occ(C(C)(C)C)c12	-	0	?	-	-	-
COc1ccc(Cl)cc1NC(=O)CCS(=O)(=O)c1ccc(C)cc1	0	-	0	0	0	0
CC(=O)NC(CCCNC(=S)NC1CCCCC1)C(=O)O (configuration not stated)	0	0	0	0	0	0
COc1cccc(/C=N\NC(C)=O)c1OC/C=C/c1ccccc1	0	-	0	20.6µM	0	0

Screening data: PubChem, National Center for Advancing Translational Sciences (NCATS)
